# Hits are enriched below; roughly 2.3% of the tested compounds scored in any of these assays.
# CHO-K1 Ca antag: nonselective inhibitor or artifact in parental CHO-K1 cells. inhibition, % at 3 µM. hit rate 0.6% among 360,000. ATP-induced calcium, Fluo-8 fluorescence;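 active means inhibition above a per-plate cutoff, the plate's mean sample inhibition plus 3 SD, cut at about 24% in these data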;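 further: 0% = DMSO plus EC80 ATP and 100% = DMSO alone without ATP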
# M1 PAM: human M1 muscarinic receptor positive allosteric modulators, primary screen, CHO-K1 cells, Fluo-8 calcium fluorescence, 1536-well. Muscarinic acetylcholine receptor M1 (Homo sapiens), P11229. CHO-K1 hM1, ACh EC20; 0% = ACh EC20, 100% = maximal ACh. activation, % at 3 µM. hit rate 0.088% among 360,000; in the data active means activation above about 19%, passing the limit was not always enough
# Target sequence (P11229 whole entry, looked up): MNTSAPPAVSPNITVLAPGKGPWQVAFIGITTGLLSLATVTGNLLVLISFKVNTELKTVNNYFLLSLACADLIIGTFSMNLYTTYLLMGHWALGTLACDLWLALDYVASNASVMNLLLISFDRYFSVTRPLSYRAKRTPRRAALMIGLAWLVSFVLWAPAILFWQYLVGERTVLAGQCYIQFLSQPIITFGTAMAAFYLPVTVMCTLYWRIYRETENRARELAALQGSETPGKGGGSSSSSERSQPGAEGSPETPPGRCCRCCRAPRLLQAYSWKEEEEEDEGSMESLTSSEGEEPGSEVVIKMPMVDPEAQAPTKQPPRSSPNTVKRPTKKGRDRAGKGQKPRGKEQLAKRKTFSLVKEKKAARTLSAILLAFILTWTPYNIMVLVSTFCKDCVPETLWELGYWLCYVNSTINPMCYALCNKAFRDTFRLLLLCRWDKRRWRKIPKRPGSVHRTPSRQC
# CHRM1 agonist: human M1 muscarinic receptor agonists, primary screen, Fluo-8 calcium fluorescence, CHO-K1 cells, HTS | activation, % at 3 µM | hit rate 0.33% among 360,000 | AID 588814, 2011 | CHO-K1 hM1, agonist mode; 0% DMSO, 100% acetylcholine EC100 | Muscarinic acetylcholine receptor M1 (Homo sapiens), P11229;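 active means activation above the run's mean compound activation plus 3 SD, cut at about 16% in these data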;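 further: peak over basal fluorescence ratio within a 140 s kinetic read after compound addition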
# CHRM1 antagonist: human M1 muscarinic receptor antagonists, primary screen, CHO-K1 cells, Fluo-8 calcium fluorescence, 1536-well. Muscarinic acetylcholine receptor M1 (Homo sapiens), P11229. CHO-K1 hM1, ACh EC80 antagonist. inhibition, % at 3 µM. hit rate 1.3% among 360,000. AID 588852, 2011;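 active means percent inhibition above its own plate's cutoff, namely the mean of that plate's compound wells plus 3 SD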;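 further: peak over basal fluorescence ratio during 140 s after agonist addition; 0% = ACh EC80 plus DMSO and 100% = DMSO alone without agonist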
# CHO-K1 Ca PAM: nonselective calcium activators in parental CHO-K1 cells, primary screen, counter-screen for M1 PAM project, cell-based, Fluo-8 calcium fluorescence, full deck, 1536-well | ATP EC20; 0% at ATP EC20, 100% at ATP max | AID 602247, 2012 | hit rate 0.02% among 360,000 | activation, % at 3 µM;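 active means activation above the run cutoff, the mean activation of all test compounds plus 3 SD, cut at about 40% in these data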;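 further: peak over basal fluorescence ratio in a 140 s read after ATP addition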
# CHO-K1 Ca ag: counter-screen for M1 agonists: effect in parental CHO-K1 cells; Fluo-8 calcium fluorescence; scaled to maximal ATP response, vehicle zero; activation, % at 3 µM; hit rate 0.48% among 360,000; AID 602248, 2012; in the data active means activation above about 15%;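 further: untransfected CHO-K1 host cells lacking M1 receptor as counterscreen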
# * = called active by the depositor; . = no result given.
SMILES,CHO-K1 Ca antag,M1 PAM,CHRM1 agonist,CHRM1 antagonist,CHO-K1 Ca PAM,CHO-K1 Ca ag
Cc1ccc(C(=O)N2CCN=C2SCc2ccc([N+](=O)[O-])cc2)cc1C,4,-22,-8,36*,-12,0
Cc1cc(NC(=O)c2cnn3c(C(F)(F)F)cc(-c4ccccc4)nc23)no1,-5,-17,-10,33*,-12,1
CCN=C1SC(C(=O)Nc2cc(Cl)cc(Cl)c2)CC(=O)N1CC (stereo unspecified),-15,6,-4,-10,17,1
N#C/C(=C\c1ccccc1)c1nc2ncccc2[nH]1,-4,-12,-2,20,1,1
CCCSc1nnc(NC(=O)Nc2ccc(F)cc2)s1,24*,-6,1,16,-3,3
COc1ccccc1-c1nc(-c2ccc(C)nc2OC)no1,26*,1,-1,2,-5,0
Cc1ccc(C(=O)Cn2cnc3ccccc3c2=O)cc1,-16,-5,-2,-24,30,0
CC(=O)Nc1ccc(CN2CCCC(C(=O)c3ccc(C(F)(F)F)cc3)C2)cc1 (stereo unspecified),-15,-38,-16,51*,18,3
COc1ccc(CN(Cc2ccccn2)S(=O)(=O)c2ccc(-n3cnnn3)cc2)cc1,40*,-5,-3,-12,-5,1
CC(C(=O)NCc1ccco1)c1ccc([N+](=O)[O-])cc1 (stereo unspecified),25*,11,-5,-3,-13,0
O=S(=O)(Nc1cccnc1)c1ccccc1,-6,13,-6,-12,8,0
C=CCN1C(=O)c2ccc(C(=O)N(C)CC(=O)Nc3c(C)cccc3C)cc2C1=O,5,-3,-4,-6,-8,2
C[C@@H]1CN([C@H](C)CO)C(=O)CCCn2cc(nn2)CO[C@H]1CN(C)S(=O)(=O)c1cccs1,32*,-4,-6,8,-9,0
O=CNCCCc1nc2ccccc2n1Cc1ccccc1,36*,14,-2,-6,-7,0
COc1cccc(CNC(=O)[C@@H]2CCCN2C(=O)[C@H]2CCCCN2S(=O)(=O)c2ccc(OC)c(C)c2)c1,1,.,.,.,-7,0
Cc1noc(C)c1S(=O)(=O)Nc1ccc(C(=O)N2CCN(c3ccc(Cl)cc3)CC2)cc1,22,-13,6,18*,8,10
COc1ccc(NC(=O)C2(C)CCCN(C(C)C)C2)cc1OC (stereo unspecified),-13,34*,2,-33,8,0
COc1ccc(C2CCCN2C(=O)Nc2cccc(C(C)=O)c2)cc1OC (stereo unspecified),26*,-6,0,22,-6,0
COc1cccc(C(CNC(=O)C2CCN(C(=O)Nc3ccccc3)CC2)N(C)C)c1 (stereo unspecified),-24,-9,-8,10,18,1
O=C(c1ccccc1)N1CCN(S(=O)(=O)c2ccccc2)CC1,-8,3,-3,102*,21,1
CCN(CC)CC#CC(OC)(c1ccccc1)c1ccccc1,-3,-38,-16,100*,-1,0
C=CCn1c(COc2ccc(CC)cc2)nnc1SC/C(O)=C(\C#N)c1nc2ccccc2[nH]1,26*,-9,-4,15,-8,0
COc1ccc(S(=O)(=O)N2CCCCC2)cc1NC(=O)CCNC(=O)c1ccco1,0,6,-5,-8,5,0
CC1CCCCN1CC(=O)Nc1ccc(N2CCCCCC2)cc1 (stereo unspecified),-15,-27,-15,7,20,0
CS(=O)(=O)c1cccc(C(=O)Nc2ccc(S(=O)(=O)N3CCCCC3)cc2)c1,-2,-3,-7,1,-16,1
SMILES,CHO-K1 Ca antag,M1 PAM,CHRM1 agonist,CHRM1 antagonist,CHO-K1 Ca PAM,CHO-K1 Ca ag
OCCC1CN(CC(c2ccccc2)c2ccccc2)CCN1C1CCCC1 (stereo unspecified),8,-32,-14,27*,3,0
N#Cc1ccc(OCC(O)CN2CCN(C(c3ccccc3)c3ccccc3)CC2)cc1 (stereo unspecified),-10,-34,-12,88*,19,2
Cc1nn(CC(=O)NCCN2CCCCCC2)c(=O)c2nn(-c3ccccc3)c(C)c12,-3,-26,-14,24,-14,-1
CCn1cc(C(=O)NCCCN2CC(C)CC(C)C2)c(=O)c2cc(S(=O)(=O)N(C)C3CCCCC3)ccc21 (stereo unspecified),-8,-13,-6,12,-3,0
CCOC(=O)c1ccc(-c2c(-c3ccccc3OC)sc3cc4c(cc23)OCO4)cc1F,-8,-2,-4,0,1,0
CCOc1ccc(S(=O)(=O)N2CCC(C(=O)NCCc3ccccc3)CC2)cc1,19,5,-3,-15,-14,0
COc1ccc(CCNC(=O)C2CCC(=O)N(CCc3ccc(OC)cc3)C2)cc1 (stereo unspecified),5,-6,-2,21,-11,1
CCCS(=O)(=O)N1CCC(C(=O)NCCC(C)C)CC1,-9,-8,-6,0,-11,0
Cc1nnsc1C(=O)NC(C)c1ccccc1 (stereo unspecified),2,5,4,-17,1,21*
N=C1/C(=C\c2coc3ccccc3c2=O)C(=O)N=C2SC=CN12,31*,-22,47*,41*,-27,83*
Cc1ccc(C(=O)NCC(=O)NNC(=O)CN(C)S(=O)(=O)c2ccc(Cl)cc2)s1,4,1,-2,2,14,0
CC(C)CN(CCNC(=O)CC1Oc2ccccc2NC1=O)CC(C)C (stereo unspecified),-24,-8,-13,1,32,1
Cc1ccc(/C=C2\SC(=S)N(NS(=O)(=O)c3ccc(C)cc3)C2=O)cc1,6,3,-4,-10,13,3
COc1cccc(NC(=O)Nc2nc(SC(C)(C)C)ns2)c1,24*,-15,6,37*,-7,19*
O=C(Oc1cccc(C(=S)N2CCOCC2)c1)c1cccc([N+](=O)[O-])c1,-8,2,-9,-1,24,2
C=CCOn1c(=O)c(-c2ccc(Cl)cc2)[n+]([O-])c2ccccc21,-5,13,-3,-15,-3,1
COc1ccc(N(CC(=O)Nc2ccc(OC)c(Cl)c2)S(=O)(=O)c2c(C)noc2C)cc1,-5,-3,-1,3,16,3
Cc1ccc(OC(=O)CCS(=O)(=O)c2ccc(C)cc2)cc1,-9,25*,-2,-27,2,0

# From PubChem
